ERAP1 inh = inhibitors of human ERAP1 aminopeptidase; recombinant ERAP1, Leu-AMC fluorescence, 60 min; inhibition, % at 10.7 µM; 0.15% of 340,000 active; AID 652197;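 active means mean replicate inhibition of at least 30%, or all replicates individually reaching that 30% level; inactive means mean below 30% and not every replicate reaching it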;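 further: 0% = neutral control wells and 100% = L-leucinethiol positive control wells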
Target sequence (Q9NZ08 whole entry, looked up): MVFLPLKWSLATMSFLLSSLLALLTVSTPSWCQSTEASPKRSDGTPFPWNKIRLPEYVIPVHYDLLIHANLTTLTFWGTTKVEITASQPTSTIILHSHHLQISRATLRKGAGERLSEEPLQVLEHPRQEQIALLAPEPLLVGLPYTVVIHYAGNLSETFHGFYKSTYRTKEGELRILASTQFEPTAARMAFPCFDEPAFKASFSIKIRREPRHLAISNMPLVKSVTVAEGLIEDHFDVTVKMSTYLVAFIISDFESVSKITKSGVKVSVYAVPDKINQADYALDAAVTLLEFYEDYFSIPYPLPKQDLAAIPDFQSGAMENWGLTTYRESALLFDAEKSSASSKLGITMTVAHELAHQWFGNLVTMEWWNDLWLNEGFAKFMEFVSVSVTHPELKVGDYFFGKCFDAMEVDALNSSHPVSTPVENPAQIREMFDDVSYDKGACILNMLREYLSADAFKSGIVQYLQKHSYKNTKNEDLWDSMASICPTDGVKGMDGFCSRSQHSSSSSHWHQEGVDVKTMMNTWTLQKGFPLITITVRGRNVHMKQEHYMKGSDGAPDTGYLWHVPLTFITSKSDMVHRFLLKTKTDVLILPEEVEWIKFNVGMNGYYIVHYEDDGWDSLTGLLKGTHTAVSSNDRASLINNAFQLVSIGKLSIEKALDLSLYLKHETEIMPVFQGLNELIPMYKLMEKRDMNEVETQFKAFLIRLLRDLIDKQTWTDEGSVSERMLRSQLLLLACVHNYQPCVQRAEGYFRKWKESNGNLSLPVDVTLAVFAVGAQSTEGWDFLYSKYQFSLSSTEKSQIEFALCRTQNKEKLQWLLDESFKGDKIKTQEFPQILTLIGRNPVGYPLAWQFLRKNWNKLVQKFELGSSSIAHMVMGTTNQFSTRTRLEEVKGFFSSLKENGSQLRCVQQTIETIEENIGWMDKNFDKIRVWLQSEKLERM
PvdQ inh = P. aeruginosa PvdQ acylase inhibition; purified PvdQ acylase, fluorescence plate reader; inhibition, % at 10 µM; 0.063% of 340,000 active; AID 488965; in the data active means inhibition above about 30%, passing the limit was not always enough;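 further: 0% = vehicle neutral wells and 100% = reference inhibitor wells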
F508del corr = CFTR F508del correction in bronchial cells. 0.36% of 350,000 active. activity (quench increase), % at 7.58 µM. CFBE cells, YFP halide quenching; stimulated with forskolin plus potentiator P3; % fluorescence drop versus neutral controls;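 active means mean added fluorescence quench of at least 8% versus neutral control, with both replicates also reaching 8%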;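 further: cells transiently co-express mutant CFTR-F508del with the halide-sensitive YFP; corrector assay measuring rescue of mutant channel to the surface after 24 h compound exposure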
rRNA inh HTS = inhibitors of bacterial rRNA selective over humanized ribosomes; E. coli WT GFP vs humanized-ribosome RFP mutants, fluorescence, 24 h; stronger effect = lower value; DMSO median 0, no signal -100; GFP signal change (wild-type ribosome), % (concentration not given with the values); 1.6% of 350,000 active;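 active means significant combined selectivity score with lowered wild-type GFP, culture density cut under 30%, mutant RFP and density less affected; inactive means any of these conditions unmet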
ARNT TACC3 PPI = ARNT/TACC3 interaction disruption | 0.66% of 390,000 active | AlphaScreen His-ARNT PAS-B/GST-TACC3 binding, luminescence; TACC3 fragment carries E629A point mutation | inhibition, % at 9.99 µM | AID 623870 | Q9Y6A5;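 active means mean inhibition of replicates at least 50% and at least half of replicates each reaching 50%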;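 further: 0% = complete ARNT plus TACC3 wells and 100% = ARNT alone without TACC3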
* = called active by the depositor; / = not tested or not shown; + = active, no number; ! = a repeat was not active. Compounds with a hit are over-represented: about 2.1% of the library has one in this group of screens.

SMILES	ERAP1 inh	PvdQ inh	F508del corr	rRNA inh HTS	ARNT TACC3 PPI
C[C@@H]1CCCCO[C@H](CN(C)CC2CCCCC2)[C@H](C)CN([C@@H](C)CO)C(=O)c2cc(NC(=O)CCC(F)(F)F)ccc2O1	/	/	-1.2	-0.3	3.3
Cc1cc(NC(=O)c2cc(Cl)ccc2Cl)no1	/	74.6*	/	/	-3.8
C=CCNC(=S)N1N=C(c2ccco2)CC1c1ccco1 (stereo not given)	-3.5	3.6	-3.3	0.5	+
CN(C)c1ccc(NC(=O)CC(NCc2ccccn2)C(=O)O)cc1 (stereo not given)	/	-5.8	/	/	76.9*
O=C(OCc1cn([C@H]2C[C@H](c3ccc(Cl)cc3)N(Cc3cccs3)C[C@@H]2O)nn1)c1ccccc1	1.3	/	-3.7	-5.0*	/
COc1cc2c(-c3ccccc3)c(C)oc2cc1/C=N/NC(N)=S	/	-14.4	8.1*	7.1	-9.9
COc1ccc(C#Cc2ccc([C@@H]3[C@H](CO)N4CCCCN(S(=O)(=O)c5cn(C)cn5)C[C@@H]34)cc2)cc1	-2.4	/	-8.9	-54.0	4.9
COc1cc(C)c(NC(=S)Nc2ccc(Cl)c(Cl)c2)cc1OC	6.0	7.3	/	-27.8*	-8.0
Cc1c(C(=O)NCCSCc2ccc(F)cc2)cnn1-c1ccc(Cl)cc1	5.4	-12.0	-0.4	-38.0*	-0.9
COCC(=O)Nc1ccc2c(c1)OC[C@@H](C)N(Cc1ccccc1F)C[C@H](C)[C@H](OC)CN(C)C2=O	-2.7	/	-0.3	-6.1	7.0
COc1cccc(S(=O)(=O)N2CCCCN3[C@H](CO)[C@@H](c4ccc(C#CCC(C)C)cc4)[C@H]3C2)c1	/	/	2.8	-15.5	2.1
O=C(CSCc1ccco1)N1CCc2ccccc21	/	86.3*	/	/	-0.5
CC1CC(C)CN(CCCNC(=O)c2cc3c(s2)-c2ccccc2OC3)C1 (stereo not given)	-53.7	-17.7	0.5	-3.8	-2.9
COc1cc(C)ccc1OCCOCCOc1cccc2ccc(C)nc12	-5.0	7.7	-2.6	-31.8*	20.7
O=C(Cn1c2[n+](c3ccc(C(F)(F)F)cc31)CCCCC2)c1ccc2c(c1)OCCO2	-1.8	-15.3	-1.6	-37.8*	/
O=C(c1c[nH]c2ccccc12)C(Cl)c1ccccc1 (stereo not given)	0.3	-11.3	1.0	-23.6*	-3.7
COc1ccc(NC(=O)Nc2ccc3c(c2)[C@H]2C[C@@H](CC(=O)NCc4ccncc4)O[C@@H](CO)[C@H]2O3)cc1	3.4	/	-0.7	9.6	/
Nc1nc(-c2ccccc2)c(-c2ccccc2)s1	/	-19.1	/	/	2.2
CCC(=O)Nc1ccc(C(=O)CSc2nnc(-c3ccccc3F)n2C2CC2)cc1	7.3	-9.2	/	/	-5.0
Cc1ccc(C)c(CSc2nc3[nH]ncc3c(=O)[nH]2)c1	0.3	-17.1	16.5*	2.6	1.3
COCCCNc1ccn2nc(-c3cccc(OCc4ccccc4)c3)cc2n1	0.0	/	1.7	-25.5	/
CCCNC(=O)[C@@H]1[C@@H](CO)[C@@H]2Cn3c(cccc3=O)[C@H]1N2Cc1cccc(Cl)c1	1.8	/	1.4	3.6	-2.0
NC(=S)NN=Cc1nccc2ccccc12	1.0	2.2	9.7*	0.3	77.3*
C[C@H](CO)N1C[C@H](C)[C@H](CN(C)Cc2ccc(Oc3ccccc3)cc2)Oc2c(NS(=O)(=O)c3ccc(Cl)cc3)cccc2C1=O	0.3	/	-1.6	1.5	2.2
COc1cccc(-c2ccc3c(c2)C2CC3CCN2C(C)=O)c1 (stereo not given)	-3.0	-14.8	2.9	-4.6	-0.5
SMILES	ERAP1 inh	PvdQ inh	F508del corr	rRNA inh HTS	ARNT TACC3 PPI
O=C(NCCSc1ccccn1)c1ccc(Cl)cc1	0.4	-1.5	-2.9	-14.1	14.0
COCCN=C1N[C@@H](c2ccc(Br)cc2)C(C(=O)OC)=C(C)N1Cc1ccccc1	90.7*	6.0	-2.7	-5.6	4.6
COc1ccc(NC(=O)Nc2ccc3c(c2)C(=O)N([C@H](C)CO)C[C@@H](C)[C@@H](CN(C)Cc2ccc4c(c2)OCO4)OCCCC[C@H](C)O3)cc1	0.4	/	-1.0	-33.9*!	27.3
Cc1ccc(-c2nc(CN(C)Cc3cccc4cnccc34)c(C)o2)s1	-3.5	51.0*	4.0	-19.8	8.7
O=C(Oc1ccc(F)c(F)c1)c1ccc2c(=O)n3c(nc2c1)CCC3	4.3	-18.2	2.9	4.9	-2.5
COc1ccc2c3c([nH]c2c1)[C@@H](CO)N(Cc1nccs1)CC31CCN(Cc2cccnc2)CC1	1.7	/	1.8	-2.9	/
Cc1ccc(S(=O)(=O)N(C)C[C@@H]2Oc3ccc(NS(=O)(=O)c4ccc(F)cc4)cc3CC(=O)N([C@H](C)CO)C[C@H]2C)cc1	0.2	/	-1.0	-3.4	-2.2
CCCCCCc1nc(-c2ccc(OC)nc2)c(C)c2c1[Si](C(C)C)(C(C)C)OC2	-4.3	/	0.0	/	/
COc1ccc(Nc2cnn(-c3nc4ccccc4s3)c(=O)c2Cl)cc1	0.0	-9.6	/	-24.8*	2.5
Cc1cc(/C=N/NC(N)=S)c(O)c(/C=N/NC(N)=S)c1	-2.0	-2.3	14.0*	30.2	66.4*
CC1(Cc2ccc(F)cc2)C(=O)Nc2c(Cl)ccc(Cl)c21 (stereo not given)	3.6	/	8.8*	-64.9	/
O=c1[nH]c(/C=C\c2ccc(O)c(O)c2)nc(O)c1[N+](=O)[O-]	7.2	-20.7	0.6	3.7	37.1*
O=S(=O)(Cc1cc(NCc2ccccc2)nc(-c2ccccn2)n1)c1ccccc1	-2.8	-2.7	-0.6	-39.1*	35.5
NS(=O)(=O)c1ccc(Nc2nc(-c3cccc([N+](=O)[O-])c3)cs2)cc1	-2.4	-4.4	0.3	-26.9*	/
COc1ccc2c3c([nH]c2c1)[C@@H](CO)N(Cc1ccccc1F)CC31CCN(C(=O)C2CCCC2)CC1	/	/	0.8	3.6	/
CCS(=O)(=O)N1CCN(c2ccccc2)CC1	/	3.2	-4.4	11.4	-4.0
O=C(C[C@@H]1C[C@@H]2c3cc(NC(=O)NC4CCCC4)ccc3O[C@@H]2[C@H](CO)O1)NC1CCCC1	3.2	/	-0.2	0.4	-0.3
O=S1(=O)c2ccc(Br)cc2N2CCC[C@@H]2CN1Cc1ccc(Cl)cc1	-2.6	-8.1	0.4	1.8	-0.3
O=C(C[C@H]1C=C[C@H](NC(=O)CN2CCOCC2)[C@@H](CO)O1)NCCc1ccccc1	1.1	/	-0.5	1.6	/
C[C@@H](NC(=O)C[C@H]1CC[C@H](NC(=O)Nc2ccc3c(c2)OCO3)[C@H](CO)O1)c1ccccc1	0.5	/	1.7	-4.8	-13.0
COc1cc2c(cc1OC)CN(C(=O)c1cc(Cl)nc(Cl)c1)CC2	0.5	3.3	-2.4	3.5	28.5
CN(C)CCCN(C(=O)c1ccc2c(c1)CCCC2)c1nc2ccc(Cl)cc2s1	1.0	4.4	/	-52.5	15.5
O=C(c1ccc2ncsc2c1)N1CCCCC1	-0.2	-9.5	0.8	14.5	-2.9
Cc1cccc(C)c1OCC(=O)OCC(=O)Nc1ccc(Cl)cn1	-1.0	-4.2	22.7*	8.0	0.4
